# Measured values published in PubChem BioAssay (Tox21).
# Several values for one entry are separate records, joined by “and”; a condition that tells them apart may be missing. Identical values can stand only once. Activity calls are given as the source filed them. The call rests on the fitted dose curve.
# Assay: qHTS assay to identify small molecule agonists of the estrogen related receptor (ERR) signaling pathway from Tox21 library (AID 1224849); further: nearly all actives have a fitted effect of over 15% in size
# Settings: ERR reporter cell line, ONE-Glo luciferase, 18 h; at 42.5 µM (top of the series)
# Source text: National Center for Advancing Translational Sciences [NCATS]
# NIH Chemical Genomics Center [NCGC]
# U.S. Environmental Protection Agency [EPA]
# National Institutes of Environmental Health Sciences [NIEHS]
# National Toxicology Program [NTP]
# Estrogen related receptors (ERRs), the first orphan nuclear receptors discovered, play an important role in the control of cellular energy metabolism. ERRs are required for high-energy production in response to the environmental challenges. ERR-alpha was also identified as an adverse marker for breast cancer progression; ERR-alpha-positive tumors have a poor prognosis. To screen and to identify environmental compounds that perturb the ERR signaling pathways could provide valuable information for potential therapeutic or preventive measures in the treatment of metabolic disease. For identifying ERR agonists, ERR cell line (provided by NTP) has been used to screen Tox21 10K library.
# The ERR cells were dispensed at 2,000 cells/5 ul/well in 1536-well white plates using a Multidrop dispenser. After the assay plates were incubated at a 37 C/5% CO2 incubator for 6 hours, 23 nL of compounds dissolved in DMSO, positive and negative controls or DMSO only was transferred to the assay plate by a pin tool. The plates were incubated at 37 C for 18 hours. 4 ul/well of One-Glo reagent was added into the assay plates using a Flying Reagent Dispenser. After 30-minute incubation at room temperature, the luminescence intensity in the plates was measured using a ViewLux plate reader.
# On the % scale 0 is the no-effect control and ±100 the full control effect.
row,Compound,"activity change, positive = activation"
1,Clc1ccccc1C(c1ccccc1)(c1ccccc1)n1ccnc1,-60.3% (inactive)
2,Oc1ccc(Cl)cc1Sc1cc(Cl)ccc1O,-51.1% (inactive)
3,CC(C)(C)CC(C)(C)c1ccc(OCCOCC[N+](C)(C)Cc2ccccc2)cc1,-58.4% (inactive)

# Same assay, conditions: ERR reporter cell line, ONE-Glo luciferase, 18 h; at 92.4 µM (top of the series)
row,Compound,"activity change, positive = activation"
1,Clc1ccccc1C(c1ccccc1)(c1ccccc1)n1ccnc1,-72.6% (inactive)
2,Oc1ccc(Cl)cc1Sc1cc(Cl)ccc1O,-52% (inactive)
3,CC(C)(C)CC(C)(C)c1ccc(OCCOCC[N+](C)(C)Cc2ccccc2)cc1,-70.8% (inactive)

# Same assay, conditions: ERR reporter cell line, ONE-Glo luciferase, 18 h; at 92.4 µM (top of the series) unless noted
row,Compound,"activity change, positive = activation"
1,CC(C)CCCCCCCCCCCCCCC(=O)O,-17% (inactive)
2,Cn1cc(C(=O)[C@@H]2CCc3nc[nH]c3C2)c2ccccc21,-13.3% [at 42.5 µM] (inactive)
3,CC1(C)CCC(C)(C)c2cc(C(=O)Nc3ccc(C(=O)O)cc3)ccc21,-24.2% (inactive)
4,CS(=O)(=O)CCNCc1ccc(-c2ccc3ncnc(Nc4ccc(OCc5cccc(F)c5)c(Cl)c4)c3c2)o1,-48.5% [at 42.5 µM] (inactive)
5,[Cl][Au]([Cl])[Cl],-67.4% (inactive)
6,Cc1cc2c(cc1C(F)(F)F)N(C(=O)Nc1ccc(Oc3cccnc3C)nc1)CC2,-42.2% (inactive)
7,O=c1[nH]sc2cc(Cl)ccc12,-42.9% [at 42.5 µM] (inactive)
8,NC(=O)N1C(=O)C(C(=O)c2cc(Cl)cs2)c2cc(F)c(Cl)cc21 (stereo not given),-9.34% (inactive)
9,CC(C)(C)NC(=O)[C@@H]1C[C@@H]2CCCC[C@@H]2CN1C[C@@H](O)[C@H](Cc1ccccc1)NC(=O)[C@H](CC(N)=O)NC(=O)c1ccc2ccccc2n1,-72.5% (inactive)
10,CCN(CCC#N)c1ccc(N=Nc2c(Cl)cc([N+](=O)[O-])cc2Cl)cc1,-27% (inactive)
11,COc1cc(-c2ccc(N=C=O)c(OC)c2)ccc1N=C=O,-0.106% [at 42.5 µM] (inactive)
12,Cc1cccc(CN2CCN(C(c3ccccc3)c3ccc(Cl)cc3)CC2)c1 (stereo not given),-29.2% [at 42.5 µM] (inactive)
13,CCOc1nc2cccc(C(=O)OC(C)OC(=O)OC3CCCCC3)c2n1Cc1ccc(-c2ccccc2-c2nn[nH]n2)cc1 (stereo not given),-65.4% (inactive)
14,CCCCCCCCCCCCCCCCCC[N+](C)(C)C,-79.1% (inactive)
15,On1ccccc1=S,-71.1% (inactive)
16,NNc1nc(-c2ccc(N)cc2)cs1,-40.8% (inactive)
17,CCCC(=O)OC[C@@H](OC(=O)CCC)[C@@H](OC(=O)CCC)[C@H](Cn1c2nc(=O)[nH]c(=O)c-2nc2cc(C)c(C)cc21)OC(=O)CCC,-44.5% [at 42.5 µM] (inactive)

row,Compound,"activity change, positive = activation"
1,Cc1cccc2c1cc1ccc3cccc4ccc2c1c34,35.4% (active)
2,COc1ccc(-c2ccc3cc(C(=O)O)ccc3c2)cc1C12CC3CC(CC(C3)C1)C2,-10.4% [at 42.5 µM] (inactive)
3,C/C=C(\C)C(=O)OCc1ccccc1,5.16% (inactive)
4,COc1cc(/C=C/C(=O)O[C@H]2CC[C@]34C[C@]35CC[C@]3(C)[C@@H]([C@H](C)CCC=C(C)C)CC[C@@]3(C)[C@@H]5CC[C@H]4C2(C)C)ccc1O,-5.43% [at 42.5 µM] (inactive)
5,CNCc1cc(F)ccc1Oc1ccc(Cl)c(Cl)c1,-40.3% (inactive)
6,CC(C)c1ccc2c(c1)CC[C@H]1[C@](C)(CN)CCC[C@]21C,-75.7% (inactive)
7,CCN1/C(=C/C=C/c2sc3ccccc3[n+]2CC)Sc2ccccc21,-58.8% [at 19 µM] (inactive)
8,C[C@@H]1C[C@H]2[C@@H]3CCC4=CC(=O)C=C[C@]4(C)[C@@]3(Cl)[C@@H](O)C[C@]2(C)[C@@]1(OC(=O)c1ccco1)C(=O)CCl,-51.1% [at 42.5 µM] (inactive)
9,CCCCCCCCCOC(=O)c1ccc(O)cc1,-33.4% (inactive)
10,O=C(OC[C@H]1O[C@@H](OC(=O)c2cc(O)c(O)c(OC(=O)c3cc(O)c(O)c(O)c3)c2)[C@H](OC(=O)c2cc(O)c(O)c(OC(=O)c3cc(O)c(O)c(O)c3)c2)[C@@H](OC(=O)c2cc(O)c(O)c(OC(=O)c3cc(O)c(O)c(O)c3)c2)[C@@H]1OC(=O)c1cc(O)c(O)c(OC(=O)c2cc(O)c(O)c(O)c2)c1)c1cc(O)c(O)c(OC(=O)c2cc(O)c(O)c(O)c2)c1,-16% [at 19 µM] (inactive)
11,Cc1cc(CCN2CCN(c3nsc4ccccc34)CC2)cc2c1NC(=O)CC2(C)C,-74.7% (inactive)
12,CCCCCCCCCCCC[N+](C)(C)CCCCCCCCCCCC,-72.6% (inactive)
13,CC(C)n1nc(-c2cc3cc(O)ccc3[nH]2)c2c(N)ncnc21,-55.4% [at 42.5 µM] (inactive)
14,C[C@H](CCC(=O)O)[C@H]1CC[C@H]2[C@@H]3CC[C@@H]4C[C@H](O)CC[C@]4(C)[C@H]3CC[C@]12C,-9.3% (inactive) and -27.2% (inactive)
15,CCCCN1C(=O)[C@@H]([C@H](O)C2CCCCC2)NC(=O)C12CCN(Cc1ccc(Oc3ccc(C(=O)O)cc3)cc1)CC2,-19.3% (inactive)
16,NNc1nc(-c2ccccc2)cs1,-30.7% (inactive)
17,O=C(Nc1cccc(Cl)c1)OCC#CCCl,-74.2% (inactive)
